From PubChem BioAssay (NCI)
Several values for one entry are separate records, joined by “and”; a condition that tells them apart may be missing. Identical values can stand only once. About 83,000 compounds went through this panel and 20% of them were active in at least one assay; those are over-represented in the sample as a whole.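 Cells were grown in 96-well plates and exposed to the test compound at a single concentration for 48 hours; results are reported as percent growth, with values below 10 considered active.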 Activity calls are given as the source filed them.

System: MDA-MB-468 breast
Experiment: NCI-60 one-dose screen, 48 h (100 = growth as untreated, 0 = no growth, -100 = all killed)
Details: 10 µM unless noted

| Compound | growth |
| --- | --- |
| CC1(C)N=C(N)N=C(N)N1c1ccc(CCC(=O)Nc2ccc(S(=O)(=O)F)cc2)c(Cl)c1 | 64.2% (inactive) |
| CCCCCCCC[N+]12CN3CN(CN(C3)C1)C2 | 93.4% (inactive) |
| COc1cc(N(CCCl)CCCl)ccc1C=Nc1ccccc1C(=O)O | 63.3% (inactive) |
| CCCCCCCCCCCCCCCCCC1OC[C@@H](COC(=O)O[C@@H](C(=O)O[C@H]2C[C@@]3(O)[C@@H](OC(=O)c4ccccc4)[C@@H]4[C@]5(OC(C)=O)CO[C@@H]5C[C@H](O)[C@@]4(C)C(=O)[C@H](OC(C)=O)C(=C2C)C3(C)C)[C@@H](NC(=O)c2ccccc2)c2ccccc2)O1 (stereo partly specified) | 21% (inactive) |
| OB([O][Hg][c]1ccccc1)[O][Hg][c]1ccccc1 | -71.2% (active) |
| O=C(O)C1[O][Sb][O]C1C(=O)O (stereo unspecified) | 95.7% (inactive) |
| c1ccc(CSC(c2ccccc2)c2ccccc2)cc1 | 124% (inactive) |
| CC(=O)/C=C/c1ccc2c(c1)OCO2 | 96.6% (inactive) |
| CC(=O)Nc1ccc(NC(=O)c2ccc([As](O)O)cc2)cc1 | 92.5% (inactive) |
| COc1ccc(O)c(CNC(=O)CN2CCCC2=O)c1 | 108% (inactive) |
| CC(=O)Nc1nc2c(s1)C1=CC[C@H]3[C@@H]4CC[C@H](OC(C)=O)[C@@]4(C)CC[C@@H]3[C@@]1(C)CC2 | 55.7% (inactive) |
| CC1(C)N=C(N)N=C(N)N1c1ccc(CCCCc2ccc(S(=O)(=O)F)cc2)cc1 | -3.5% (active) |
| O=C(CC1(O)C(=O)Nc2ccc(F)cc21)c1ccc(C(=O)NCC2CCC3(CC2)OOC2(CCCCC2)OO3)cc1 (stereo unspecified) | 47.6% (inactive) |
| Cc1ccc(N)cc1[As]=[As]c1cc(N)ccc1C (stereo unspecified) | -92.9% (active) |
| COc1ccc2nc(NC(=O)COc3cc(/C=C\c4cc(OC)c(OC)c(OC)c4)ccc3OC)sc2c1 | -5.6% (active) |
| CC1(C)N(Nc2ccccc2)C(=O)C2CCCN21 (stereo unspecified) | 79.2% (inactive) |
| NC(=O)c1cc([N+](=O)[O-])c(Cl)c([N+](=O)[O-])c1 | 19.8% (inactive) |
| COc1cc(C=Nc2cc(Cl)cc(Cl)c2)ccc1N(CCCl)CCCl | 36.3% (inactive) |
| CC1[C@H](C)OC(=O)CC(O)CC(O)CC(O)CCC(O)C(O)C[C@]2(O)CC(O)C(C(=O)O)C(CC(OC3O[C@H](C)[C@@H](O)[C@H](N)[C@@H]3O)/C=C/C=C/C=C/C=C/CC/C=C/C=C/[C@H](C)[C@H]1O)O2 (stereo partly specified) | 108% (inactive) |
| CC(C)CCC1C(=O)NC(=O)NC1=O | 114% (inactive) |
| CC1(C)N=C(N)N=C(N)N1c1ccc(OCCCCNC(=O)Nc2cccc(S(=O)(=O)F)c2)c(Cl)c1 | 40.9% (inactive) |

| Compound | growth |
| --- | --- |
| CC1(C)CN1P(=O)(N1CC1(C)C)N1CC1(C)C (stereo unspecified) | 106% (inactive) |
| O=S(OO)c1cc(Cl)c(O)c(Cl)c1 (stereo unspecified) | 112% (inactive) |
| O=P(N1CC1)(N1CC1)N1CCc2ccccc21 | 95.2% (inactive) |
| NC1CN2CCC1CC2 (stereo unspecified) | 108% (inactive) |
| COC(=O)C1=CCCN(C)C1 | 105% (inactive) and 92.8% (inactive) |
| C[C@]12CCc3sc(NCCc4ccccc4)nc3C1=CC[C@@H]1[C@@H]2CC[C@]2(C)C(=O)CC[C@@H]12 | 32.9% (inactive) |
| C[C@]12CC[C@H](OC3OC(O)C(O)C(O)C3O)C=C1CCC1C2CC[C@]2(C)[C@@H](c3ccc(=O)oc3)CC[C@]12O (stereo partly specified) | -63.8% (active) |
| N#CCN(CC#N)[N+](=O)[O-] | 112% (inactive) |
| Cc1cc(N(CCCl)CCCl)ccc1C=Nc1ccc(-c2csc(-c3ccccc3)n2)cc1 | 3.69% (active) |
| O=C(N/N=C/c1ccc(N(CCCl)CCCl)cc1)c1cccc2ccccc12 | 56.2% (inactive) |
| CCCOC(=O)N[C@H]1CCc2c(Br)c(OC)c(OC)c(OC)c2-c2ccc(SC)c(=O)cc21 | -14.2% (active) |
| O=C1C2C(C(=O)[N]1[Hg][c]1ccccc1)C1(Cl)C(Cl)=C(Cl)C2(Cl)C1(Cl)Cl (stereo unspecified) | -72.7% (active) |
| CNC(=O)Oc1ccc(C(C)(C)C)cc1OC(=O)NC | 88.4% (inactive) |
| CC[C@H](C)[C@H](NC(=O)c1ncccn1)C(=O)N(C)[C@H](C[C@@H](OC(C)=O)c1nc(C(=O)N[C@@H](Cc2ccccc2)C[C@H](C)C(=O)OC)cs1)C(C)C | 23% (inactive) |
| CN(C)c1ccc([N+](=O)[O-])c([N+](=O)[O-])c1 | 110% (inactive) and 95.6% (inactive) |
| Cc1ccc(CNc2nc3ccc(OC/C(=C/F)CN)cc3o2)cn1 | 109% (inactive) |
| O=C([O][Hg][c]1ccccc1)c1ccccc1 | -67.2% (active) |
| C[C@@H]1C[C@H]2C(=O)O[C@@H](C)C(NC(=O)[C@H](Cc3cc(F)cc(F)c3)NC(=O)Nc3ccc(OS(=O)(=O)F)cc3)C(=O)N3CCC[C@H]3C(=O)N3CCO[C@H](C)[C@H]3C(=O)N[C@@H](CO)C(=O)N2C1 (stereo partly specified) | -7.29% (active) |
| CCCCOc1ccc(C(N)Cc2ccccc2)cc1 (stereo unspecified) | 76.2% (inactive) |
| O=C([O][Hg][CH2]C1OCCOC1[CH2][Hg][O]C(=O)c1ccccc1)c1ccccc1 (stereo unspecified) | -81.5% (active) |
| Nc1nc(=S)nc(N)[nH]1 | 99.3% (inactive) |

| Compound | growth |
| --- | --- |
| CCCCCCCCCCCC1CCCC(C)N1 (stereo unspecified) | 73.3% (inactive) |
| Clc1cccc(N2COOC3(OOC2)C2CC4CC(C2)CC3C4)c1 | 77.7% (inactive) |
| CC(=O)OC[C@]1(C)C=C2C(=O)[C@](C)(O)C3(CC3)C(C)=C2[C@H]1O | -71.7% (active) |
| Cc1cc(C)c(CBr)c(C)c1 | 98.9% (inactive) |
| CC(C)CCC(=O)O[C@H]1CC[C@H]2[C@@H]3CCC4=CC(=O)CC[C@]4(C)[C@H]3CC[C@]12C | 102% (inactive) |
| Cn1cc(C(=O)C[n+]2ccccc2)c2ccccc21 | 88% (inactive) |
| C/C=C/CC(C)C(O)[C@H](NC(=O)[C@@H]1CCCN1C(=O)C(C)(C)NC(=O)CCCCCCCCC)C(=O)N[C@@](C)(CC)C(=O)N[C@@H](CCC(N)=O)C(=O)N[C@H](CCC(N)=O)C(=O)NC(C)(C)C(=O)N[C@@](C)(CC)C(=O)N[C@@H](CCC(N)=O)C(=O)N[C@H](CC(C)C)C(=O)N[C@H](CO)CC(C)C (stereo partly specified) | 99.2% (inactive) and -78.2% (active) |
| O=C(CCc1ccco1)NC1CCN(CC2(c3ccc(Cl)cc3)CCC2)CC1 | -11.5% (active) |
| ClC1OC(Cl)(Cl)C(Cl)(Cl)OC1(Cl)Cl (stereo unspecified) | 105% (inactive) |
| COC(=O)[C@H](C[C@H](Cc1ccccc1)NC(=O)c1csc([C@@H](C[C@H](C(C)C)N(C)C(=O)[C@@H](NC(=O)[C@H]2CCCCN2C)C(C)C)OC(C)=O)n1)NC(=O)OCc1ccccc1 | 0.51% [8.5 µM] (active) |
| CN1C2CCC1[C@@H](COC(=O)c1ccccc1)[C@@H](O)C2 (stereo partly specified) | 86.1% (inactive) |
| CCOP(=O)(Nc1ccc2c(c1)/C(=N/NC(N)=S)c1ccccc1-2)OCC | 86% (inactive) |
| O=[N+]([O-])c1cc[n+]([O-])c2ccccc12 | -60.4% (active) |
| CC(C)(NC(=O)O[C@@H]1CN2CCC1CC2)c1csc(-c2ccc(F)cc2)n1 | 85.2% (inactive) |
| O=[N+]([O-])c1cc([N+](=O)[O-])c(Cl)c(Cl)c1Cl | -57.3% (active) |
| COc1ccc(/C=C(/C(=O)N2CCCC2)c2cc(OC)c(OC)c(OC)c2)cc1N | -4.72% (active) |
| O=[N+]([O-])c1ccc([Se]C2CCCCC2Cl)c([N+](=O)[O-])c1 (stereo unspecified) | 90.5% (inactive) |
| ClCCN(CCCl)c1nc(Cl)c(C2CC(c3ccccc3)=NN2c2ccccc2)s1 (stereo unspecified) | 75.4% (inactive) |
| O=C1C2CC=CCC2C(=O)N1SC(Cl)(Cl)Cl (stereo unspecified) | 103% (inactive) |
| O=C1CNC(c2ccccc2)c2cc(Cl)ccc2N1 (stereo unspecified) | 104% (inactive) |
| CCOC(=O)[C@@H](C)C[C@H](Cc1ccccc1)NC(=O)c1csc([C@@H](C[C@H](C(C)C)N(C)C(=O)[C@H](CC)NC(=O)[C@H]2CCCCN2C)OC(C)=O)n1 | 32.5% (inactive) |

| Compound | growth |
| --- | --- |
| COc1cc(/C=N/C2=C(C#N)C(c3ccco3)c3c(c4cc(C)ccc4oc3=O)O2)cc(OC)c1OC (stereo unspecified) | 109% (inactive) |
| O=S(=O)(c1ccc(O)cc1)c1ccccc1O | 108% (inactive) |
| COc1ccc(C(C#N)C(C)=O)cc1 (stereo unspecified) | 106% (inactive) |
| COc1cc(/C=C\[N+](=O)[O-])ccc1O | 4.87% (active) and 65.1% (inactive) |
| CS(=N)(=O)CCC(N)C(=O)O (stereo unspecified) | 106% (inactive) |
| COc1ccc2c(c1)c(-c1nc(-c3cn(C)c4ncccc34)cs1)cn2CCN1CCOCC1 | 45.8% (inactive) |
| NC1CC2CCCCC2CC1(O)c1ccccc1 (stereo unspecified) | 98.2% (inactive) |
| C[C@]12C[C@@H](CO)[C@H](O)C[C@@H]1CC[C@@H]1[C@@H]2CC[C@]2(C)[C@@H](O)CC[C@@H]12 | 106% (inactive) |
| CC(Oc1ccc(-c2ccccc2)cc1)C(=O)O (stereo unspecified) | 94.4% (inactive) |
| C=C1C(=O)OC2CC3(C)OC3C3OC3C3=CC(OC3=O)C12 (stereo unspecified) | 32.8% (inactive) and 65.2% (inactive) |
| [Au+].[N-]=C=O.c1ccc(CN2[CH-]N(Cc3ccccc3)C(c3ccccc3)=C2c2ccccc2)cc1 | 72.7% (inactive) |
| O=[N+]([O-])CC(O)C(Cl)(Cl)Cl (stereo unspecified) | 102% (inactive) |
| COc1cc(C2CC(=O)Nc3nc(N)[se]c32)cc(OC)c1OC (stereo unspecified) | 99.3% (inactive) |
| O=c1[nH]c(=O)[nH]c(=O)[nH]1 | 146% (inactive) |
| COc1cc2c(cc1OC)CN(C)C(C)C2 (stereo unspecified) | 97.9% (inactive) |
| O=C(CBr)Nc1ccccc1 | 108% (inactive) |
| O=C(N/N=C\c1ccc(N(CCCl)CCCl)cc1)c1cccc([N+](=O)[O-])c1 | 68.1% (inactive) |
| Cn1cc(C2=C(c3cn(C4CCN(Cc5ccccn5)CC4)c4ccccc34)C(=O)NC2=O)c2ccccc21 | 119% (inactive) |
